Inconclusive results are not listed. Calls of active or inactive are those of the source. Calls come from the whole dose curve.
Test: Confirmation and Secondary Assays for Modulators of Hemoglobin Beta Chain Splicing at IVS2 654 and 705 loci
Details: HeLa beta-globin IVS2-654 splicing GFP reporter, 48 h
Source text: NIH Chemical Genomics Center [NCGC]
NIH Molecular Libraries Screening Centers Network [MLSCN]
PI Name: Dr. Ryszard Kole
Modulation of Alternative Splicing as Therapy
Abnormal splicing is associated with a number of diseases, including cancer and genetic diseases such as cystic fibrosis, muscular dystrophy and beta-thalassemia. Alteration of disease associated splicing patterns provides a promising target for treatment. […] Mutations in the second intron of the b-globin gene at positions 654 or 705 are clinically relevant and cause mis-splicing which results in an out of frame gene product.
EGFP-654 HeLa Cells as screen system.
(§1) HeLa cell lines were stably transfected with a construct in which the EGFP (enhanced green fluorescent protein) cDNA was interrupted by the second intron of the beta-globin gene (IVS2-654). The ISV2 intron contains mutations which cause mis-splicing of EGFP and premature termination of EGFP which results in a nonfluorescent protein product. […] Expression of the transgene was driven by the CMV promoter. We concluded that a low molecular weight compound, which restored correct splicing of intron 2 would also generate functional EGFP protein, resulting in a fluorescent signal. Thus, the HeLa cells that express the EGFP-654 construct can be used for high throughput screening of a chemical library.
EGFP-705 HeLa Cells as screen system.
as §1, with “(IVS2-705).” for “(IVS2-654).”, “EGFP-705” for “EGFP-654”, “validation of splice site specificity of compounds identified in primary” for “high throughput”, “the ISV2 654 construct.” for “a chemical library.”
NCGC Assay Protocol Summary:
Confirmatory Screening. Freshly thawed HeLa EGFP-654 or EGFP-705 cells were seeded in 5 ul of optimem media (Invitrogen) containing 2 % fetal calf serum (Hyclone) and 1x penicillin/streptomycin (Invitrogen) at a concentration of 500 cells per well in 1536-well plates. Cells were incubated overnight at 37C in 5% CO2. The next day, cells were treated with DMSO, 500 nM antisense ISV2 654 (or 705) PNA control oligo, or library compound and allowed to grow at 37C in 5% CO2 for 2 days. The PNA oligo blocked the mutation site in the intron and allowed proper (wild type) splicing to occur, resulting in full length EGFP expression and also allowed for optimization of the assay parameters. Plates were read in the Acumen Explorer (TTP Labtech) using 488 nm laser excitation and 500-520 nm emission PMT filter in a 1 x 8 uM capture mode, and were read immediately after compound pinning (beta-globin-654-gfp-0hr), at 24 hours (beta-globin-654-gfp-24hr and beta-globin-705-gfp-24hr), and at 48 hours (beta-globin-654-gfp-48hr and beta-globin-705-gfp-48hr). Fluorescnet objects ranging in size from 5 to 250 uM were measured and the total peak GFP intensity for each well was used for data analysis. Cell death was measured by quantitating protease release by sick and dying cells using Promega's luminescent Cytotox-Glo reagent. Cells were treated with 2ul of Cytotox- Glo reagent incubated at room temperature for 5 minutes and read in the Viewlux plate reader with a 30 second integration time (beta-globin-654-protease-48hr and beta-globin-705-protease-48hr).
Keywords: Thalassemia, beta-thalassemia, beta-globin, EGFP, ISV2 654, ISV2 705, SSO, PNA, antisense, splicing, MLSMR, MLSCN, NIH Roadmap, qHTS, NCGC

Potency, active:
Nc1nc(=S)c2ncn([C@H]3O[C@@H](CO)[C@@H](O)[C@@H]3O)c2[nH]1 1260 nM
Nc1nc2n[nH]nc2c(=O)[nH]1 2510 nM
O=c1[nH]c(=O)n([C@@H]2O[C@H](CO)[C@@H](O)[C@H]2O)cc1F 3980 nM
Cn1cnc([N+](=O)[O-])c1Sc1ncnc2nc[nH]c12 2000 nM
CCn1c(C)nc([N+](=O)[O-])c1Sc1ncnc2nc[nH]c12 2000 nM
OCC1OC(n2cnc3c(=S)nc[nH]c32)C(O)C1O (stereo not drawn) 1780 nM
S=C1NC=NC2N=CNC12 (stereo not drawn) 1580 nM
Nc1nc(=S)c2[nH]cnc2[nH]1 1120 nM

Source: PubChem BioAssay AID1405 (National Center for Advancing Translational Sciences (NCATS), 2008)
